This is an account of results in the supplement of paper PMC10849652.

Assay in all cases: log2 fold change, soluble protein after heating vs DMSO (PISA); higher = thermal stabilisation; K562 lysate, 10 uM; active = over 0.2 and 3.5 SD of the protein, either way, in both replicates (recomputed)
Compound in one experiment: C=CC(=O)N1CCC[C@@H](n2nc(-c3ccc(Oc4ccccc4)cc3)c3c(N)ncnc32)C1 [ibrutinib]
The method, boiled down:
(§1)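 Following dounce homogenisation of K562 pellets in PBS pH 7.4 with 1 mM MgCl2, crude extract at 1 mg/mL protein was incubated for 30 min with 10 μM compound. Aliquots were then heated for 3 min over 48°C-58°C and pooled, NP-40 was added to 0.5% at 4°C, and soluble protein was recovered as the supernatant at 21,000xg for 90 min. Channel-sum-equalised TMTpro 16plex LC-MS/MS quantified this protein. Each value, from duplicates, is a log-two fold change in thermal stability relative to solvent controls.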

Compound in experiment [1]: CC(=O)c1cnc2ccc(-c3cc(Cl)c(O)c(Cl)c3)nc2c1N[C@H]1CC[C@H](CN(C)C)CC1
The method, boiled down: as §1

Compound in a further experiment: CC(C)(C)Cn1c(N)nc2ccc(-c3[nH]c(C(C)(C)C)nc3-c3ccc(F)cc3)nc21 [ralimetinib]
The method, boiled down:
as §1

Compound in experiment [2]: CC(C)(O)CC(=O)NCCn1ccc2ncnc(Nc3ccc(Oc4cccc(C(F)(F)F)c4)c(Cl)c3)c21
The method, boiled down: as §1

Compound in experiment [3]: CC(C)C1=C2N=C(C=C(N2N=C1)NCC3=CC=CC=C3)NCCCCCCN
The method, boiled down:
as §1

Compound in experiment [4]: CC1=C(C(CC(=O)N1)C2=CC=C(C=C2)C(F)(F)F)C(=O)NC3=C(C=C4C(=C3)C=NN4)F
The method, boiled down:
as §1

Compound in experiment [5]: CC1=C(C2=C(C=C1)C(=O)C3=CC=CC=C3N2CCCN)C
The method, boiled down: as §1

Compound in experiment [6]: CC1=C(C=C(C=C1)NC(=O)C2=CC(=CC=C2)C(C)(C)C#N)NC3=CC4=C(C=C3)N=CN(C4=O)C
The method, boiled down: as §1

Compound in experiment [7]: CC1=C(C=C(C=C1)NC(=O)C2=CC(=CC=C2)N(C)C)NC(=O)C3=CC=C(C=C3)O
The method, boiled down:
as §1

Compound in experiment [8]: CC1=CC=C(C=C1)SC2=C3C=C(SC3=CN=C2)C(=O)N
The method, boiled down:
as §1

The full data set covers some 8,800 targets. This sample favours those with a hit. About 0.5% of all pairs of compound and target were hits. A number with no mark means an inactive call.

Sequence of UniProt Q92685 (Q92685 whole entry, looked up): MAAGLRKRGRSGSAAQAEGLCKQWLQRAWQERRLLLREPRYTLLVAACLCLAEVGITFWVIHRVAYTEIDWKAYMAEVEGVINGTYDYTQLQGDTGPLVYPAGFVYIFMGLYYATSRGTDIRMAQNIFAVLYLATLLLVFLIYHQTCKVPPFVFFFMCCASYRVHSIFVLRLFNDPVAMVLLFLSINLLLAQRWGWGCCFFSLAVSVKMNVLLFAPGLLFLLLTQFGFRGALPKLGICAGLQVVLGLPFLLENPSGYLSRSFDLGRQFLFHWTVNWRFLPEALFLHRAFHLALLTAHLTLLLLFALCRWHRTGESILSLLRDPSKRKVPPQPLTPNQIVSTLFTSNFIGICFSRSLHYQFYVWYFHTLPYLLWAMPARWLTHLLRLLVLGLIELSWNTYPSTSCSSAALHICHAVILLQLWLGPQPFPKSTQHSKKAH
Sequence of UniProt P53396 (P53396 whole entry, looked up): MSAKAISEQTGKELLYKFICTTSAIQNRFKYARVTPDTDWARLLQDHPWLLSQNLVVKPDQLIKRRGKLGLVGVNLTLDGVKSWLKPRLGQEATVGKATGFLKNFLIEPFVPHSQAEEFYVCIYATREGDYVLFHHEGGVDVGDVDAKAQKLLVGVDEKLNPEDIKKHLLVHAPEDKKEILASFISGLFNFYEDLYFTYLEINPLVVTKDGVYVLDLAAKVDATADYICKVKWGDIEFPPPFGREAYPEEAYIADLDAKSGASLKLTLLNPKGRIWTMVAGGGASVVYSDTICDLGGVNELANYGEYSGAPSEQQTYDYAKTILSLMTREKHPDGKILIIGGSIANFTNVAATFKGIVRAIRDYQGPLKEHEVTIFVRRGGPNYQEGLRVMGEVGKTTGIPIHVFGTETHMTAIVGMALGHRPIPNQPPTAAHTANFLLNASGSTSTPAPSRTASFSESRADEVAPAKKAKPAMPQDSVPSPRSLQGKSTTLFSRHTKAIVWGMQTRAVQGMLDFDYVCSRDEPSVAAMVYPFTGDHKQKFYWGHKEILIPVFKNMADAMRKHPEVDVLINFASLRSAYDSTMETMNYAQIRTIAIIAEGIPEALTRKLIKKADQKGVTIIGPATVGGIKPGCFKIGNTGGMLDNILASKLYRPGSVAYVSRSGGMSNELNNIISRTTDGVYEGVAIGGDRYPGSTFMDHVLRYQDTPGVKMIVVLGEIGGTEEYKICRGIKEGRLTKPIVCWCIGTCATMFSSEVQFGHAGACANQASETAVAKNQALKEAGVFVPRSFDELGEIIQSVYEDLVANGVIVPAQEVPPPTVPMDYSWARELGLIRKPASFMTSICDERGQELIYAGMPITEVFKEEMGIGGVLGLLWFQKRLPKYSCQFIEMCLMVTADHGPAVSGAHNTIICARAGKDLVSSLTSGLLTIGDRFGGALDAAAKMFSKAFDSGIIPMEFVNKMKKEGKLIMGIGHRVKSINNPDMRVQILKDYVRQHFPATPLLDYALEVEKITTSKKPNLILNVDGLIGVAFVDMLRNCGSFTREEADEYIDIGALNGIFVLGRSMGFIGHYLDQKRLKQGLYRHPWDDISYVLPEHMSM
Sequence of UniProt P08758 (P08758 whole entry, looked up): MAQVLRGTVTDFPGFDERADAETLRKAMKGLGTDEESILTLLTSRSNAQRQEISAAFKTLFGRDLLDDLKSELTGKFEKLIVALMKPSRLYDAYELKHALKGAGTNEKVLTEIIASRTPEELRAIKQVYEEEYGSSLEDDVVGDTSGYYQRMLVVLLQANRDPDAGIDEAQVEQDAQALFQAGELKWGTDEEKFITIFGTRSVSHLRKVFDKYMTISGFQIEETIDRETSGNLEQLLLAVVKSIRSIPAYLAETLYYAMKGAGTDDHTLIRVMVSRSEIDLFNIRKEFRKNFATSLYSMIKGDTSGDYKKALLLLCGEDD
Sequence of UniProt P35611 (P35611 whole entry, looked up): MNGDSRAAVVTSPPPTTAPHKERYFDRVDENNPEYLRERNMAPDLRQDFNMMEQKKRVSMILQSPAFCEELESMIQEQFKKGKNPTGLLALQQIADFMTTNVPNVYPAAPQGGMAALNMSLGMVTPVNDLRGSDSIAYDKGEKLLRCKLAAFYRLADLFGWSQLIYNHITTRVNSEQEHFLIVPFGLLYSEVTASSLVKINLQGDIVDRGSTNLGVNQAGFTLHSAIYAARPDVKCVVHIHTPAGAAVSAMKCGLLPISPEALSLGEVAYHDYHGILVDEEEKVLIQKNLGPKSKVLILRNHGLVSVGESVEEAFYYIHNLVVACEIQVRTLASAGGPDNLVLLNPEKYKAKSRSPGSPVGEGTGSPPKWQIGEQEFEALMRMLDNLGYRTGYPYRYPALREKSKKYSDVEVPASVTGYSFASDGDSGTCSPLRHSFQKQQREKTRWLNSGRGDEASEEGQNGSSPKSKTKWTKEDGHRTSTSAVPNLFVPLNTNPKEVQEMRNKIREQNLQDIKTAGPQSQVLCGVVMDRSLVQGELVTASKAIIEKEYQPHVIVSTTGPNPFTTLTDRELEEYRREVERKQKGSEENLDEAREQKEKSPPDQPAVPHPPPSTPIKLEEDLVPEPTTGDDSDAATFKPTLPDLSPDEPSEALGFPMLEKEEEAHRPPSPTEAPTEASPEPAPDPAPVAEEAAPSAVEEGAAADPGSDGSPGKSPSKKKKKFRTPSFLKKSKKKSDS
Sequence of UniProt Q9BVK2 (Q9BVK2 whole entry, looked up): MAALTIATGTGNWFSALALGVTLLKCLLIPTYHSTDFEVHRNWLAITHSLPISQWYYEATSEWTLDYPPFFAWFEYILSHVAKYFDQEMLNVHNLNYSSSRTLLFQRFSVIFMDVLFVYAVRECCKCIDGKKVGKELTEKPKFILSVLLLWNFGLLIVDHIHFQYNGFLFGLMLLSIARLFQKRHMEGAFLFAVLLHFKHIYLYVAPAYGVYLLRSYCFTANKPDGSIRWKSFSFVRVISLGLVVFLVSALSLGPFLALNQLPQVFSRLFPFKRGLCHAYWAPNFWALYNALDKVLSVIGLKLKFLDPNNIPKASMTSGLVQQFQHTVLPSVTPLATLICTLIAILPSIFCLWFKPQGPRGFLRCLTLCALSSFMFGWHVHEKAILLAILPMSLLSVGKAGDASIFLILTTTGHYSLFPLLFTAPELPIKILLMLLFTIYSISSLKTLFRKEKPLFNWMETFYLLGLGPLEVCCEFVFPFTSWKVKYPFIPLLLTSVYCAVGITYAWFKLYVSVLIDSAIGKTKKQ
Sequence of UniProt P33121 (P33121 whole entry, looked up): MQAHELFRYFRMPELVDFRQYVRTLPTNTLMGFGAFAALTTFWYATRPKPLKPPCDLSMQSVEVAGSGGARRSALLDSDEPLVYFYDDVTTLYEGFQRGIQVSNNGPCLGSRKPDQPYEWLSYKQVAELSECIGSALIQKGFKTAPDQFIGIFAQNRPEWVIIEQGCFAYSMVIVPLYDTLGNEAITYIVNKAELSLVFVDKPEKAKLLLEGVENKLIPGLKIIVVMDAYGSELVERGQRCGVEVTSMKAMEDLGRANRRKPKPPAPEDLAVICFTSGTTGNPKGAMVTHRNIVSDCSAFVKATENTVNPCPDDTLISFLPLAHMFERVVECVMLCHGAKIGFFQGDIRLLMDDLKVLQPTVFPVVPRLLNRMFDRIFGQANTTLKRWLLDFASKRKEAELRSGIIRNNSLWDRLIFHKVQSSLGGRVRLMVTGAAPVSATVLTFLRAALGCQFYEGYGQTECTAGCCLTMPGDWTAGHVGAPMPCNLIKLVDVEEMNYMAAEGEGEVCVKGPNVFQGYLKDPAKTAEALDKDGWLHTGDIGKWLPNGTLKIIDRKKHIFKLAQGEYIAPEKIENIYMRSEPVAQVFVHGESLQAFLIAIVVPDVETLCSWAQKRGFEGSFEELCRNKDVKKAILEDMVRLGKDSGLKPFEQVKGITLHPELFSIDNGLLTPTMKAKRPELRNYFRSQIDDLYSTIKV
Sequence of UniProt P51825 (P51825 whole entry, looked up): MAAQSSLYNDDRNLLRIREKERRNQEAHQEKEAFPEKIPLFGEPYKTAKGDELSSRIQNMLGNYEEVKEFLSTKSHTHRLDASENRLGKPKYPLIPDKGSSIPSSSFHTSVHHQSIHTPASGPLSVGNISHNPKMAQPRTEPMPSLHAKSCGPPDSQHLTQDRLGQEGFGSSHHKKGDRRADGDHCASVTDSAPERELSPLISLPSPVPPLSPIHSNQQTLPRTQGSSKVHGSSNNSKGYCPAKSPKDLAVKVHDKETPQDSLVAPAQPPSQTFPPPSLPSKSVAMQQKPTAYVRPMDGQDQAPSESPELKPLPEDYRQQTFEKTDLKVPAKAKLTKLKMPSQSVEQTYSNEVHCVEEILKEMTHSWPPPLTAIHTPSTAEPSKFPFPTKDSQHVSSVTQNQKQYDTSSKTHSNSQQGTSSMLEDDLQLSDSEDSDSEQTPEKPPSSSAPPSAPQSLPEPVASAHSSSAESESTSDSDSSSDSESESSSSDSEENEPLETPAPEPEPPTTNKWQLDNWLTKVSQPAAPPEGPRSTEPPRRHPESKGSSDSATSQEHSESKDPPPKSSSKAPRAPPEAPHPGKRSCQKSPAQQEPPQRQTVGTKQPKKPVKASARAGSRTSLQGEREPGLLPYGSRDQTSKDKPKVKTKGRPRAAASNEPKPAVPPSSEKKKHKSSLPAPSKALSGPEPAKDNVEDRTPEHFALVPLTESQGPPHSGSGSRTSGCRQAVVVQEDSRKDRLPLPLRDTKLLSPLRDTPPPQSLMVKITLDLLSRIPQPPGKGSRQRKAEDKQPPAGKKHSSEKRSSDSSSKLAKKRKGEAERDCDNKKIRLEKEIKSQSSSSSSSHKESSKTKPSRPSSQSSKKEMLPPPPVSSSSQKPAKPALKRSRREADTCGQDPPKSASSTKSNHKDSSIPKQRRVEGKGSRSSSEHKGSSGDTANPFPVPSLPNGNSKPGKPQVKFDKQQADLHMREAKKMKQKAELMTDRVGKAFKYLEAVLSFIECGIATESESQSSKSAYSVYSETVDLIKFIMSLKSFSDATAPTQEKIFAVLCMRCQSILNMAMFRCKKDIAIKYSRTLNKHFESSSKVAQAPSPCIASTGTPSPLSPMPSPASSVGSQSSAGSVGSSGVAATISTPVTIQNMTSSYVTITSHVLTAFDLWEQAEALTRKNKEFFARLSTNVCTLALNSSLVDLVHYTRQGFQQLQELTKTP

ACACB (UniProt O00763): the log2 fold change was 0.051 with ibrutinib; 0.018 in experiment [1]; 0.069 with ralimetinib; 0.032 in [2]; 0.014 in [3]; -0.036 in experiment [4]. The log2 fold change was 0.015 in experiment [5], 0.021 in experiment [6], 0.052 in experiment [7] and 0.022 in experiment [8].

Take ANXA5 (UniProt P08758): the log2 fold change in the experiment with ibrutinib was -0.009; in experiment [1], -0.005; with ralimetinib, 0.014; in experiment [2], 0.038; in [3], -0.026; in experiment [4] it was 0.007. Also, the log2 fold change in experiment [5] is 0.032; in [6] it was -0.024; in experiment [7] it was 0; in experiment [8], 0.005.

In the case of ACLY (UniProt P53396), the log2 fold change with ibrutinib was -0.002; in experiment [1], 0.003; with ralimetinib it was 0.001; in experiment [2], -0.011; in experiment [3], 0.02; in experiment [4] it was -0.02. Besides, the log2 fold change is 0.014 in experiment [5], -0.014 in [6], -0.012 in experiment [7] and 0.054 in experiment [8].

With AKT1 (UniProt P31749), the log2 fold change is 0.028 with ibrutinib; 0.013 in experiment [1]; 0.005 in the experiment with ralimetinib; -0.023 in experiment [2]; 0.009 in experiment [3]; 0.003 in [4]. Also, the log2 fold change is -0.009 in [5], 0 in [6], -0.006 in experiment [7] and 0.019 in experiment [8].

For ALG8 (UniProt Q9BVK2), the log2 fold change with ibrutinib was 0.017; in experiment [1], -0.013; with ralimetinib, 0.013; in experiment [2], 0.036; in [3], -0.028; in [4], -0.005. In addition, the log2 fold change is 0.054 in experiment [5], 0.027 in [6], -0.011 in experiment [7] and -0.003 in [8].

As to AIFM2 (UniProt Q9BRQ8), the log2 fold change with ibrutinib is -0.016; in [1] it was -0.075; with ralimetinib, 0.028; in [2], 0.643 (active); in experiment [3] it was 0.275; in experiment [4], -0.033. In addition, the log2 fold change was -0.161 in [5], -0.04 in experiment [6], -0.051 in experiment [7] and 0.024 in experiment [8].

For the target ACAT1, A0A5F9ZHJ0, the log2 fold change was 0.034 with ralimetinib, -0.129 in experiment [2], -0.106 in experiment [4] and 0.013 in experiment [7].

With ACLY isoform 2 (UniProt P53396), the log2 fold change with ibrutinib is -0.015; in [1], 0.028; in the experiment with ralimetinib, -0.022; in [2], 0.07; in experiment [4], 0.008; in experiment [6], 0.018. Moreover, the log2 fold change was -0.008 in [7] and -0.01 in [8].

Regarding AFF1 isoform 2 (UniProt P51825), the log2 fold change was 0.136 in the experiment with ibrutinib; -0.028 in [1]; 0.078 with ralimetinib; -0.02 in experiment [2]; -0.001 in [3]; 0.037 in [4]. Also, the log2 fold change in [5] was -0.047; in [6], 0.023; in experiment [7] it was 0.02; in experiment [8], -0.002.

Turning to ADAM17 (UniProt P78536), the log2 fold change was 0.037 in the experiment with ibrutinib; -0.012 with ralimetinib; -0.032 in experiment [2]; -0.056 in experiment [3]; 0.16 in [4]; -0.029 in [5]. Moreover, the results for the log2 fold change in experiment [6] and in experiment [7] were -0.013 and -0.027, respectively.

For the target ADD1 isoform 4 (UniProt P35611), the log2 fold change with ibrutinib was 0.214; in experiment [1] it was 0.003; with ralimetinib it was -0.104; in [2], -0.356; in experiment [3], 0.056; in experiment [5], 0.004. Besides, the log2 fold change in [7] is 0.017; in experiment [8], -0.341.

For ACSL1 (UniProt P33121), the log2 fold change with ibrutinib was 0.009; in [1], 0.008; with ralimetinib it was -0.004; in [2], -0.075; in experiment [3], 0.01; in experiment [4], 0.024. In addition, the log2 fold change is 0.004 in experiment [5], -0.01 in [6], 0.026 in experiment [7] and -0.004 in experiment [8].

With ALG3 (UniProt Q92685), the log2 fold change in the experiment with ibrutinib was -0.163; in experiment [1], 0.03; with ralimetinib, -0.007; in [2], -0.032; in [3], -0.278; in [5], 0.014. The values for the log2 fold change in [6], in experiment [7] and in [8] were -0.024, 0.042 and 0.03, respectively.

On to ALG13 isoform 2 (UniProt Q9NP73), for which the log2 fold change in experiment [4] was 0.03.

In the case of ADK, A0A5F9ZH76, the log2 fold change is 0.168 with ibrutinib, 0.005 in [1], -0.156 in [4] and 0 in [8].

Consider ABRACL (UniProt Q9P1F3), for which the log2 fold change with ibrutinib was 0.109; in [1], -0.179; in [3] it was 0.001; in [4], -0.112; in [5], 0.142; in experiment [6], 0.051. Moreover, the log2 fold change in experiment [8] was 0.015.

On to ANKRD30A (UniProt Q9BXX3), for which the log2 fold change in the experiment with ibrutinib is -0.01; in experiment [1] it was 0.77; with ralimetinib, 0.014; in experiment [2], 0.088; in experiment [4], 0.007; in experiment [5] it was 0.038. Also, the values for the log2 fold change in experiment [6], in [7] and in experiment [8] were -0.088, 0.077 and -0.177, respectively.

In the case of ANKRD40 (UniProt Q6AI12), the log2 fold change in the experiment with ibrutinib is 0.008; with ralimetinib it was 0.062; in [2] it was 0.05; in experiment [3], 0.051; in experiment [4] it was 0.027; in experiment [5] it was -0.231. The results for the log2 fold change in experiment [6] and in experiment [7] were 0.075 and 0.087, respectively.

On to ABI1 isoform 6 (UniProt Q8IZP0), for which the log2 fold change is -0.034 in [1] and -0.028 in experiment [8].
